Measurements reported in PubChem BioAssay (NCATS).
“And” between values parts separate entries of the source, which are not always exact repeats. Identical values can stand only once. Records with an inconclusive call do not appear. The source made the active and inactive calls. Unless noted, calls come from the whole dose curve.

What was measured:
[1] = Cell Viability - Jurkat (AID 426;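 active = dose-dependent loss of cell ATP signal giving a full or clear fitted curve, ranked by lower potency value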; note: potency is the fitted concentration of half-maximal effect); settings: qHTS
Outline: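 Seed 5000 Jurkat E6-1 cells/well; add compound; incubate 40 hr at 37 °C; add CellTiter-Glo; wait 20 min at room temperature; read luminescence. Fit concentration-response with Hill equation for AC50.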

[2] = Cell Viability - Hek293 (AID 427;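 active = compounds whose dose-response curve shows a full or clear partial loss of cell viability, called from curve shape rather than a numeric limit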;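 note: potency is the fitted concentration of half-maximal effect; cells exposed to compound for 40 hours at 37 °C before reading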); settings: qHTS
Outline: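 Luminescent ATP content (CellTiter-Glo, 20 min at room temperature) was measured after a 40 hr, 37 °C compound exposure of HEK293 cells. AC50 values came from Hill-equation fits of qHTS concentration-response data normalized to DMSO and 100 uM tamoxifen.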

[3] = Cell Viability - HepG2 (AID 433); settings: qHTS;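 note: potency is the fitted concentration of half-maximal effect; potency for ATP loss meaning cytotoxicity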
Outline: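 ATP luminescence (CellTiter-Glo) after 40 h compound exposure, 37 °C, HepG2, 1500 cells/well, complete medium. Normalized: DMSO = basal, 100 uM tamoxifen = 100% inhibition. AC50 via standard Hill equation.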

[4] = Cell Viability - MRC5 (AID 434); settings: MRC5 lung fibroblast viability, qHTS;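 note: potency is the fitted concentration of half-maximal effect; potency reflects cytotoxicity seen as loss of intracellular ATP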
Outline: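 MRC5 normal human lung fibroblasts, 1500 cells/well, exposed to compound for 40 hr at 37 C. Cellular ATP was read by CellTiter-Glo luminescence; data normalized to DMSO and 100 uM tamoxifen, with AC50 from Hill fits.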

[5] = Cell Viability - SK-N-SH (AID 435); settings: SK-N-SH neuroblastoma cell viability qHTS; note: potency is the fitted concentration of half-maximal effect
Outline: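 CellTiter-Glo ATP luminescence, 20 min RT read; cells pre-plated 5 hr, compound 40 hr at 37 °C, 1500 cells/well, complete medium. Normalized DMSO = 0, 100 uM tamoxifen = 100% inhibition; Hill-fit AC50.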

[6] = Cell Viability - N2a (AID 540; active = well fitted curve in the direction sought with a large enough effect; an effect the other way counts as inactive or inconclusive;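 note: plate controls were DMSO alone for no effect and tamoxifen control for full effect; nearly all actives have a fitted effect of over 45% in size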); settings: N2a mouse neuroblastoma cell viability; series mostly up to 92.2 µM
Outline: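 First, 1500 N2a cells per well incubate 5 hr at 37 °C; next, compounds are added and incubated 40 hr at 37 °C; finally CellTiter-Glo is added and luminescence read after 20 min, with AC50 derived by Hill modeling.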

[7] = Cell Viability - NIH 3T3 (AID 541; active = well fitted curve in the direction sought with a large enough effect; an effect the other way counts as inactive or inconclusive;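 note: plate controls were DMSO alone for no effect and tamoxifen positive control for full effect; nearly all actives have a fitted effect of over 25% in size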); settings: NIH 3T3 cell viability, qHTS; series mostly up to 92.2 µM
Outline: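 AC50 values reflect concentration-dependent loss of intracellular ATP in NIH 3T3 cells after 40 hr treatment in complete culture medium, quantified by luciferase-based luminescence.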

[8] = Cell Viability - HUV-EC-C (AID 542; active = well fitted curve in the direction sought with a large enough effect; an effect the other way counts as inactive or inconclusive; note: % is set by controls: 0 for no effect and ±100 for the full control effect; nearly all actives have a fitted effect of over 35% in size); settings: HUV-EC-C endothelial cell viability, qHTS; series mostly up to 92.2 µM
Outline: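 Decrease in cellular ATP, quantified by luciferase luminescence, reflects toxicity in normal human vascular endothelial HUV-EC-C cells given compound for 40 hr in complete culture medium. Values are AC50s from concentration-response curves.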

[9] = Cell Viability - H-4-II-E (AID 543; active = well fitted curve in the direction sought with a large enough effect; an effect the other way counts as inactive or inconclusive; note: % is set by controls: 0 for no effect and ±100 for the full control effect; nearly all actives have a fitted effect of over 35% in size); settings: H-4-II-E rat hepatoma viability; series mostly up to 92.2 µM
Outline: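 Here, cytotoxicity is measured in the rat hepatoma line H-4-II-E as loss of intracellular ATP after 40 hr compound treatment, detected by luciferase luminescence.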

[10] = Cell Viability - SH-SY5Y (AID 544; active = well fitted curve in the direction sought with a large enough effect; an effect the other way counts as inactive or inconclusive;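 note: 0% = DMSO alone and -100% = 100 µM tamoxifen; nearly all actives have a fitted effect of over 55% in size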); settings: SH-SY5Y neuroblastoma cell viability; series mostly up to 92.2 µM
Outline: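 Cytotoxicity is scored as a concentration-dependent fall in intracellular ATP in human SH-SY5Y cells treated 40 hr in complete culture medium. Potency is expressed as AC50 from a Hill equation fit.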

[11] = Cell Viability - Renal Proximal Tubule (AID 545; active = well fitted curve in the direction sought with a large enough effect; an effect the other way counts as inactive or inconclusive;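 note: 0% = DMSO only and -100% = 100 µM tamoxifen; nearly all actives have a fitted effect of over 40% in size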); settings: renal proximal tubule cells viability, primary cells of rat origin; series mostly up to 91.7 µM
Outline: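 Rat kidney proximal tubule cells, freshly isolated; 1000 cells/well, 5 hr settle, compound 40 hr 37 °C. CellTiter-Glo 20 min RT, luminescence read. AC50 by standard Hill fit.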

[12] = Cell Viability - Mesenchymal (AID 546; active = well fitted curve in the direction sought with a large enough effect; an effect the other way counts as inactive or inconclusive;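 note: cells exposed to compound for 40 hours before reading; 0% = DMSO only and -100% = 100 µM tamoxifen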); settings: mesenchymal cells viability, qHTS; series mostly up to 91.7 µM
Outline: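 Human kidney mesenchymal cells from normal renal glomeruli, 1000 cells/well, rested 5 hr at 37 °C, then treated 40 hr at 37 °C in complete medium. Cellular ATP read by CellTiter-Glo luminescence; AC50 from Hill-equation fits.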

[13] = target: Peroxisome proliferator-activated receptor gamma (Homo sapiens) (UniProt P37231); assay: qHTS assay for small molecule agonists of peroxisome proliferator-activated receptor gamma signaling (AID 588536; active = well fitted curve in the direction sought with a large enough effect in the signal ratio, with a control signal flat, not every such curve was filed as active; the % refers to the signal ratio;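 note: 0% = DMSO basal wells and 100% = rosiglitazone at 2 µM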); settings: HEK293 PPARg-UAS-bla, beta-lactamase ratio, 16 h, percent of rosiglitazone response, DMSO as zero; series mostly up to 76.7 µM
Chain of Peroxisome proliferator-activated receptor gamma (Homo sapiens) (P37231 whole entry, looked up): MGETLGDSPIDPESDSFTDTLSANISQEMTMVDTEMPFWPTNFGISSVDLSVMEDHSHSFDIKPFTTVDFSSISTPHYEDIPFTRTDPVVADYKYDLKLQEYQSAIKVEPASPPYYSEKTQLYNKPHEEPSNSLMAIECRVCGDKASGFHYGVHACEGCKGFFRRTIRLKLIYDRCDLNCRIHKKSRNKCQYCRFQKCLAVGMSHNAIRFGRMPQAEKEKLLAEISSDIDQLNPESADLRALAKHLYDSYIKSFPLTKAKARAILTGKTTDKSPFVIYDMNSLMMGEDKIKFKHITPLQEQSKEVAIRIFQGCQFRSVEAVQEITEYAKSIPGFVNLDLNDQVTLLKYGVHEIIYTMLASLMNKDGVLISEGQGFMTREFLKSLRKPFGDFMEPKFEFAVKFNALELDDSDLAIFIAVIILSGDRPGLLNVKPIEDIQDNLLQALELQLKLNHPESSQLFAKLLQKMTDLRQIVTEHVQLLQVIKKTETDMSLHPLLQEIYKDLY
Outline: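 Ratiometric blue/green fluorescence (405 nm excitation; 460 and 530 nm emission) from CCF4-loaded HEK293 reporter cells serves as signal. Exposure to test compounds lasts 16 h at 37 C in medium containing 1% charcoal/dextran-treated serum.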

[14] = target: Vitamin D3 receptor (Homo sapiens) (UniProt P11473); assay: qHTS assay for small molecule antagonists of vitamin D receptor signaling (AID 588541); settings: HEK293T VDR-UAS-bla, beta-lactamase ratio, antagonist mode; series mostly up to 76.7 µM;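 note: receptor activated by calcitriol during compound treatment; % is set by controls: 0 for no effect and ±100 for the full control effect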
Chain of Vitamin D3 receptor (Homo sapiens) (P11473 whole entry, looked up): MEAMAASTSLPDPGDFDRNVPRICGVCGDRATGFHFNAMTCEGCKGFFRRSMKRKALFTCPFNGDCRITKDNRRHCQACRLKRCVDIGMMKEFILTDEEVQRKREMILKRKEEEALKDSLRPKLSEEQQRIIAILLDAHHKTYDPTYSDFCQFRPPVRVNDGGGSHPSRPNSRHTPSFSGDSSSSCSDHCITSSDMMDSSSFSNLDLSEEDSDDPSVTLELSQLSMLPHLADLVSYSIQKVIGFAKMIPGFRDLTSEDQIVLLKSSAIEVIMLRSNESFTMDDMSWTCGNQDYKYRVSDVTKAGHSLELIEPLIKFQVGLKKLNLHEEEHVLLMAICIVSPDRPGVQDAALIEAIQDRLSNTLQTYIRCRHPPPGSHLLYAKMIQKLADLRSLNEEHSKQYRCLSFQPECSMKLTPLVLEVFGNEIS
Outline: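 VDR-UAS-bla HEK293T cells in 2% charcoal-stripped FBS were stimulated with 1-alpha,25-dihydroxyvitamin D3 (3 nM final) plus compound for 16 h at 37 C. The beta-lactamase CCF4 readout was normalized to 50 nM agonist and DMSO, and Hill fits gave IC50.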

[15] = target: Vitamin D3 receptor (Homo sapiens) (UniProt P11473); assay: qHTS assay for small molecule agonists of vitamin D receptor signaling (AID 588543); settings: HEK293T VDR-UAS-bla, beta-lactamase ratio, 16 h; series mostly up to 76.8 µM;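 note: 0% = DMSO basal and 100% = reference agonist control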
Outline: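 β-lactamase reporter, VDR-UAS-bla HEK293T, agonist mode. Cells plated 5 h at 37 °C, compound titration 16 h at 37 °C, CCF4 dye 2 h RT, ratio 460/530 nm. Hill fit → EC50, efficacy vs 50 nM 1α,25-(OH)2D3.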

[16] = qHTS assay for small molecule agonists of retinoid X receptor alpha signaling (AID 588544); settings: HEK293T RXRa-UAS-bla, beta-lactamase reporter, 18 h; 530 nm emission
[17] = target: Retinoic acid receptor RXR-alpha (Homo sapiens) (UniProt P19793); assay: as above; settings: HEK293T RXRa-UAS-bla, beta-lactamase reporter, 18 h; series mostly up to 76.7 µM
Chain of Retinoic acid receptor RXR-alpha (Homo sapiens) (P19793 whole entry, looked up): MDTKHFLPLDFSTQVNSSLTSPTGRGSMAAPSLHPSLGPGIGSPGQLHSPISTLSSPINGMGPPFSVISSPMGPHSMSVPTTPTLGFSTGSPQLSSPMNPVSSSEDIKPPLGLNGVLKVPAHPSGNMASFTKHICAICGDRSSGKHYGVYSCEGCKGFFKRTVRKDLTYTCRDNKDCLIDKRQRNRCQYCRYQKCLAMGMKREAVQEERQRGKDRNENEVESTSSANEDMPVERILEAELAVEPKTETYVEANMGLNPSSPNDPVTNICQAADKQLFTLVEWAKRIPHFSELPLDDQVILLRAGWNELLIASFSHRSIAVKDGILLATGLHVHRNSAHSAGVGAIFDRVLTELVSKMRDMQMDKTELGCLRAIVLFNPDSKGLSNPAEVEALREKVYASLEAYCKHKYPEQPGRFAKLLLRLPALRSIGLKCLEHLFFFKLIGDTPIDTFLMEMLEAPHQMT

[18] = target: Thyroid hormone receptor beta (Homo sapiens) (UniProt P10828); assay: qHTS assay for small molecule agonists of thyroid hormone receptor beta signaling (AID 588545); settings: TR-UAS-bla GripTite HEK 293, beta-lactamase ratio, agonist mode, 18 h, percent of T3 response, DMSO as zero; series mostly up to 76.7 µM
Chain of Thyroid hormone receptor beta (Homo sapiens) (P10828 whole entry, looked up): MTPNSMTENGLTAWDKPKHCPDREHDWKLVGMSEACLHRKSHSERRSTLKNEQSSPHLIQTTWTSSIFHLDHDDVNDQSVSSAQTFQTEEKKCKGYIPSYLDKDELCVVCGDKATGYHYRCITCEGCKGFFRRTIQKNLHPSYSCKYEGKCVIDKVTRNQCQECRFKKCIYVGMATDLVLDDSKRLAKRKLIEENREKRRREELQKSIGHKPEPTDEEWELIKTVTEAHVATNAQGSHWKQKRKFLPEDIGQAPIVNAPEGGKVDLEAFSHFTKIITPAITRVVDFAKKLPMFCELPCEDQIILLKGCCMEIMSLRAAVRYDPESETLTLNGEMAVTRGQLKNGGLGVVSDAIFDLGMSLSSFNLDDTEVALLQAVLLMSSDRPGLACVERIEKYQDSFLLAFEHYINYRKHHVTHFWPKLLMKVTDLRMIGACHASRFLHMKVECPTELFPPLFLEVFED
Outline: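 Cells (2500/well) were seeded, incubated 4 hrs at 37 C, dosed with a compound series, incubated 18 hrs, loaded with CCF4 dye for 2 hrs at RT, then read for fluorescence. Data were scaled between DMSO (0%) and 10 nM T3 (100%).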

[19] = qHTS assay for small molecule antagonists of retinoid X receptor alpha signaling (AID 588546; active = well fitted inhibition curve with a large enough effect in the signal ratio, with a control signal flat, not every such curve was filed as active; the % refers to the signal ratio;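 note: cells stimulated with 9-cis-retinoic acid as agonist; % is set by controls: 0 for no effect and ±100 for the full control effect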); settings: HEK293T RXRa-UAS-bla, beta-lactamase ratio, antagonist mode; measured here: W530 green channel, cytotoxicity proxy
Outline: (§1)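 Beta-lactamase reporter inhibition, read as CCF4 fluorescence ratio (ex 405, em 460/530 nm) after 2 h at RT. HEK293T UAS-bla cells, 2500/well, were stimulated with 9-cis-RA at 500 or 100 nM final alongside test compound for 18 h at 37 C.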

[20] = target: Retinoic acid receptor RXR-alpha (Homo sapiens) (UniProt P19793); assay: as above; settings: HEK293T RXRa-UAS-bla, beta-lactamase ratio, antagonist mode
Outline: as §1

C=CC(C)(O)CCC=C(C)C (stereo not given)
-4.18% and -11.2%: max response [19]
inactive: Potency [1] > 92 µM | Potency [2] > 92 µM | Potency [3] > 92 µM | Potency [4] > 92 µM | Potency [5] > 92 µM | outcome [6] | outcome [7] | outcome [8] | outcome [9] | outcome [10] | outcome [11] | Potency [12] | outcome [13] | outcome [14] | outcome [15] | outcome [17] | outcome [18] | max response [20] -7.55% and -18.1%
-15.4% and -5.89%: max response [16]
